From PubChem BioAssay (NCATS)
Inconclusive results are not listed. A call without a number means that no potency is given here. Unmarked numbers belong to inactive results. Calls of active or inactive are those of the source. Calls come from the whole dose curve; as a rule, active = well fitted inhibition curve with a large enough effect; inconclusive = small, poorly fitted or top-dose-only effect; inactive = no such curve, though single readings can be large or run the other way. Where a SMILES comes first, the peptide text is derived from it. The star is where a group is joined. AFC = O=c1cc(C(F)(F)F)c2ccc(N*)cc2o1

Test system: Zika virus NS2B-NS3 protease (unlinked complex)
Test: Primary screen GU Rhodamine qHTS for Zika virus inhibitors: Unlinked NS2B-NS3 protease assay (AID 1347159); note: nearly all actives have a fitted effect of over 60% in size; note: potency is the fitted concentration of half-maximal effect
Conditions: Recombinant ZIKV NS2B-NS3 protease, Rhodamine110 substrate fluorescence; series mostly up to 107 µM
Outline: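 In dose–response format, inhibition of unlinked protease (25 nM) was measured with 1.5 microM bis-peptide Rhodamine110 substrate. Aprotinin served as the intraplate control.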

| Structure (SMILES) | Potency | activity change, negative = inhibition |
| --- | --- | --- |
| CO[C@H]1C=C2C(CC[C@H](O[C@@H]3O[C@H](CO)[C@@H](O)[C@@H](O)[C@H]3O)C2(C)C)[C@]2(C)CC[C@]3(C)C([C@H](C)C(O)C(C=C(C)C)O[C@@H]4O[C@H](CO)[C@@H](O)[C@@H](O)[C@H]4O)CC[C@@]3(C)C12 (some centres undefined) | inactive | – |
| CC(=O)N[C@@H](CC(C)C)C(=O)N[C@@H](CCC(=O)O)C(=O)N[C@@H](CCC(=O)O)C(=O)N[C@@H](CC(=O)O)C(=O)Nc1ccc2c(C(F)(F)F)cc(=O)oc2c1 (Ac-LEED-{AFC}) | inactive | – |
| CC(C)(O)C1CCC2(C)C3C(O)C4C(C13)C42CO (centres undefined) | inactive | – |
| CC[C@H]1OC(=O)[C@H](C)[C@@H](O[C@H]2C[C@@](C)(OC)[C@@H](O)[C@H](C)O2)[C@H](C)[C@@H](O[C@@H]2O[C@H](C)C[C@H](N(C)C)[C@H]2O)[C@@](C)(O)C[C@@H](C)[C@@H]2N[C@@H](COCCOC)OC([C@H]2C)[C@]1(C)O | inactive | – |
| CC(=O)OC1C(O)C(C)=C(CCC(C)CC(=O)O)C2(C)CCCC(C)(C)C12 (centres undefined) | inactive | – |
| C[C@@H]1CC[C@]2(C(=O)O)CC[C@]3(C(=O)O)C(=CCC4[C@@]5(C)CC[C@H](O[C@@H]6O[C@@H](C)[C@H](O[C@@H]7O[C@H](CO)[C@@H](O)[C@H](O)[C@H]7O)[C@@H](O)[C@H]6O)C(C)(C)C5CC[C@]43C)C2[C@H]1C (some centres undefined) | inactive | – |
| CC(C)=CC/C=C(/C)[C@H]1CC[C@]2(C)[C@@H]1[C@H](O)CC1[C@@]3(C)CC[C@H](O)C(C)(C)[C@@H]3[C@@H](O[C@@H]3O[C@H](CO)[C@@H](O)[C@H](O)[C@H]3O[C@@H]3O[C@@H](C)[C@H](O)[C@@H](O)[C@H]3O)C[C@]12C (some centres undefined) | inactive | – |
| C=C1CC[C@H]2[C@@](C)(CCC[C@@]2(C)C(=O)O)[C@@H]1CCC(C)CCO (some centres undefined) | inactive | – |
| CCCC1=CC2=C(CO1)C(=O)C(C)(OC(=O)c1c(C)cc(OC)cc1O)C(O)C2 (centres undefined) | inactive | – |
| NC(=O)c1ccc(OCC2NC(=O)C3CCCN3C2=O)cc1 (centres undefined) | inactive | – |
| CC(C)[C@H]1CCC(CO)=C[C@@H]1/C=C(\CO)C(=O)O | inactive | – |
| C/C=C(\C)C(=O)O[C@@H]1CC2[C@@H](CC=C3C[C@@H](O[C@H]4C[C@H](OC)[C@H](O[C@H]5C[C@H](OC)[C@H](O[C@H]6C[C@H](OC)[C@H](O[C@H]7C[C@@H](OC)[C@H](O[C@@H]8O[C@H](CO)[C@@H](O)[C@H](O)[C@H]8O)[C@@H](C)O7)[C@@H](C)O6)[C@@H](C)O5)[C@@H](C)O4)CC[C@@]32C)[C@@]2(O)CC[C@H](C(C)=O)[C@@]12C (some centres undefined) | – | 20.3% [at 19.1 µM] |
| C[C@@H]1O[C@@H](O[C@H]2[C@H](OC(=O)[C@]34CCC(C)(C)C[C@H]3C3=CCC5[C@@]6(C)CC[C@H](O[C@@H]7O[C@H](CO[C@@H]8OC[C@H](O)[C@H](O)[C@H]8O)[C@@H](O)[C@H](O)[C@H]7O)C(C)(C)C6CC[C@@]5(C)[C@]3(C)C[C@H]4O)OC[C@@H](O)[C@@H]2O)[C@H](O)[C@H](O)[C@H]1O[C@@H]1OC[C@H](O)[C@H](O[C@@H]2OC[C@@H](O)[C@H](O)[C@H]2O)[C@H]1O (some centres undefined) | – | -11.8% [at 19.1 µM] |
| COc1cc(C2Oc3c(OC)cc(/C=C/C(=O)OC[C@H]4O[C@@H](OC(C)(C)C(=O)O)[C@H](O)[C@@H](O)[C@@H]4O)cc3C2CO)ccc1O (some centres undefined) | inactive | – |
| C=C1CC2[C@]3(C)C(=C(O)C(=O)[C@@]2(C)[C@]2(C(=O)OC)C(=O)C(C)OC(=O)[C@@]12C)C(C)(C)C(=O)CC3O (some centres undefined) | inactive | – |
| CCCCCCc1cccc(NC(=O)[C@H](N)CCP(=O)(O)O)c1 | inactive | – |
| COc1ccccc1CC(C(=O)O)N(C)C(=O)c1ccccc1 (centres undefined) | inactive | – |
| Cc1cc(O)cc(Oc2cc(C)c(C(=O)O)c(O)c2)c1 | 14.1 µM (active) | – |
| COc1ccc(C(OC2OC(CO)C(O)C(O)C2O)C(C)O)cc1 (centres undefined) | inactive | – |
| C[C@@H]1O[C@@H](O[C@H]2[C@H](OC(=O)C34CCC5(C)C(=CCC6C7(C)CC(O)C(O[C@@H]8O[C@H](C(=O)O)[C@@H](O)[C@H](O)[C@H]8O)C(C)(C(=O)O)C7CCC65C)C3CC(C)(C)CC4O)O[C@H](C)[C@@H](O)[C@@H]2O)[C@H](O)[C@@H](O[C@@H]2OC[C@](O)(CO)[C@H]2O[C@@H]2O[C@H](CO)[C@@H](O)[C@H](O)[C@H]2O)[C@H]1O (some centres undefined) | – | 4.07% [at 19.1 µM] |

Test system: Zika virus NS2B-NS3 protease (linked construct)
Test: Primary screen NINDS Rhodamine qHTS for Zika virus inhibitors (AID 1347160); note: nearly all actives have a fitted effect of over 55% in size
Conditions: purified NS2B-NS3 protease, Rhodamine110 substrate fluorescence; series mostly up to 57.1 µM
Outline: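 Each compound, titrated, sat 15 min with 25 nM linked protease before 1.5 microM Rhodamine110 substrate went in. Fluorescence gain over the next 15 min, in pH 8.0 Tris with Tween 20, gave Hill-fitted curves.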

| Structure (SMILES) | activity change, negative = inhibition | outcome | Potency |
| --- | --- | --- | --- |
| CC(=O)O[C@@H]1[C@H](O[C@@H]2O[C@H](CO)[C@@H](O)[C@H](O)[C@H]2O)[C@@H](O[C@@H]2O[C@@H](C)[C@H](O)[C@@H](O[C@@H]3O[C@H](CO)[C@@H](O)[C@H](O)[C@H]3O)[C@H]2O)[C@H](OC(=O)C23CCC4(C)C(=CCC5C6(C)CC(O)C(O[C@@H]7O[C@H](C(=O)O)[C@@H](O)[C@H](O)[C@H]7O)C(C)(C(=O)O)C6CCC54C)C2CC(C)(C)CC3O)O[C@@H]1C (some centres undefined) | 3.1% [at 10.7 µM] | – | – |
| CNC(=O)[C@H]1O[C@@H](n2cnc3c(NCc4ccc(N)c(I)c4)ncnc32)[C@H](O)[C@@H]1O | – | inactive [at 10.7 µM] | – |
| CC[C@H](/C=C/[C@@H](C)[C@H]1CC[C@H]2[C@@H]3CC=C4C[C@@H](O)CC[C@]4(C)[C@H]3CC[C@]12C)C(C)C | 7.22% [at 4.91 µM] | – | – |
| C/C(=C/CO)CC[C@@H]1[C@@]2(C)CCC[C@](C)(C(=O)O)C2CC[C@@]1(C)O (some centres undefined) | – | – | inactive |
| C/C=C1\[C@H](O[C@@H]2O[C@H](CO)[C@@H](O)[C@H](O)[C@H]2O)OC=C(C(=O)OC)[C@H]1CC(=O)OC | – | – | inactive |
| Cc1c(-c2ccnn2C)cc(C(=O)NCc2ccc(S(C)(=O)=O)cn2)c(=O)n1-c1cccc(C(F)(F)F)c1 | – | – | inactive |
| Oc1ccc([C@H]2COc3cc(O)ccc3C2)cc1 | – | – | inactive |
| COc1c(C)c(C(=O)c2ccc(N)c(C(=O)O)c2)n2ccccc12 | – | – | inactive |
| Cc1nc2c(-c3cnc(N)nc3)nc(N3CCOCC3)nc2n1C(C)C | – | – | inactive |
| C=CC1(C)CC(OC(=O)C(=C)C(O)COC(C)=O)C(C(=C)C(=O)OC)C(O)C1C(=C)CO (centres undefined) | – | – | inactive |
| O=C(OCc1cccc(O)c1O[C@@H]1O[C@H](CO)[C@@H](O)[C@H](O)[C@H]1O)C1(O)C(=O)C2C=CC1C1C=CC(=O)C(O)(C(=O)OCc3cccc(O)c3O[C@@H]3O[C@H](CO)[C@@H](O)[C@H](O)[C@H]3O)C21 (some centres undefined) | – | – | inactive |
| C=C1CCC2C(C)(COC3OC(COC(=O)CC(=O)O)C(O)C(O)C3O)CCCC2(C)C1CCC1=CCOC1=O (centres undefined) | – | – | inactive |
| CC(C)CC(=O)O[C@@H]1OC=C(CO[C@@H]2O[C@H](CO[C@@H]3O[C@H](CO)[C@@H](O)[C@H](O)[C@H]3O)[C@@H](O)[C@H](O)[C@H]2O)[C@H]2C[C@H](O)[C@@H](CO)[C@@H]12 | – | – | inactive |
| CC1(C)CCC2(C(=O)OC3OC(COC4OC(CO)C(O)C(O)C4O)C(O)C(O)C3O)CCC3(C)C(=CCC4C5(C)CCC(O)C(C)(C(=O)O)C5CCC43C)C2C1O (centres undefined) | – | – | inactive |
| O=C(O)C[C@H](O)C[C@H](O)/C=C/c1c(C2CC2)nc2ccccc2c1-c1ccc(F)cc1 | – | – | inactive |
| Nc1ncnc2c1ncn2[C@H]1CCCO1 | – | – | inactive |
| CN1C(=O)N[C@@H](Cc2c[nH]c3c(Cl)cccc23)C1=O | – | – | inactive |
| CC(=O)OC1C(O)CC(O[C@@H]2O[C@H](CO)[C@@H](O)[C@H](O)[C@H]2O)C2CCC3C(=O)OC(c4ccoc4)CC3(C)C21 (some centres undefined) | – | – | inactive |
| CNC(=O)O[C@H]1COc2ccc(N3CCN(C4COC4)CC3)cc2[C@@H]1NC(=O)c1ccc(F)cc1 | – | – | inactive |
| CO[C@H]1C=C2C(CC[C@H](O[C@@H]3O[C@H](CO)[C@@H](O)[C@@H](O)[C@H]3O)C2(C)C)[C@]2(C)CC[C@]3(C)C([C@H](C)C(O)C(C=C(C)C)O[C@@H]4O[C@H](CO)[C@@H](O)[C@@H](O)[C@H]4O)CC[C@@]3(C)C12 (some centres undefined) | – | – | inactive |
| CC(=O)N[C@@H](CC(C)C)C(=O)N[C@@H](CCC(=O)O)C(=O)N[C@@H](CCC(=O)O)C(=O)N[C@@H](CC(=O)O)C(=O)Nc1ccc2c(C(F)(F)F)cc(=O)oc2c1 (Ac-LEED-{AFC}) | – | – | inactive |
| CC(C)(O)C1CCC2(C)C3C(O)C4C(C13)C42CO (centres undefined) | – | – | inactive |
| CC[C@H]1OC(=O)[C@H](C)[C@@H](O[C@H]2C[C@@](C)(OC)[C@@H](O)[C@H](C)O2)[C@H](C)[C@@H](O[C@@H]2O[C@H](C)C[C@H](N(C)C)[C@H]2O)[C@@](C)(O)C[C@@H](C)[C@@H]2N[C@@H](COCCOC)OC([C@H]2C)[C@]1(C)O | – | – | inactive |
| CC(=O)OC1C(O)C(C)=C(CCC(C)CC(=O)O)C2(C)CCCC(C)(C)C12 (centres undefined) | – | – | inactive |
| C[C@@H]1CC[C@]2(C(=O)O)CC[C@]3(C(=O)O)C(=CCC4[C@@]5(C)CC[C@H](O[C@@H]6O[C@@H](C)[C@H](O[C@@H]7O[C@H](CO)[C@@H](O)[C@H](O)[C@H]7O)[C@@H](O)[C@H]6O)C(C)(C)C5CC[C@]43C)C2[C@H]1C (some centres undefined) | – | – | inactive |
| CC(C)=CC/C=C(/C)[C@H]1CC[C@]2(C)[C@@H]1[C@H](O)CC1[C@@]3(C)CC[C@H](O)C(C)(C)[C@@H]3[C@@H](O[C@@H]3O[C@H](CO)[C@@H](O)[C@H](O)[C@H]3O[C@@H]3O[C@@H](C)[C@H](O)[C@@H](O)[C@H]3O)C[C@]12C (some centres undefined) | – | – | inactive |
| C=C1CC[C@H]2[C@@](C)(CCC[C@@]2(C)C(=O)O)[C@@H]1CCC(C)CCO (some centres undefined) | – | – | inactive |
| CCCC1=CC2=C(CO1)C(=O)C(C)(OC(=O)c1c(C)cc(OC)cc1O)C(O)C2 (centres undefined) | – | – | inactive |
| NC(=O)c1ccc(OCC2NC(=O)C3CCCN3C2=O)cc1 (centres undefined) | – | – | inactive |
